The results in this text go back to ChEMBL document CHEMBL1961873, “Compounds: GSK PKIS; Assays: Nanosyn kinase panel” (2012).

Experiment [1] has as its target Mast/stem cell growth factor receptor Kit (Homo sapiens) (UniProt P10721). The following applies: at 1 µM.
Experiment [2] concerns Mast/stem cell growth factor receptor Kit (Homo sapiens), P10721 [D816V]. The following applies: at 0.1 µM.
The test system is the same in experiment [3]. The following applies: at 1 µM.
For experiment [4], the system named is Mast/stem cell growth factor receptor Kit (Homo sapiens), P10721 [T670I]. The following applies: at 0.1 µM.
Mast/stem cell growth factor receptor Kit (Homo sapiens), P10721 [T670I], sequence (P10721 whole entry T670I): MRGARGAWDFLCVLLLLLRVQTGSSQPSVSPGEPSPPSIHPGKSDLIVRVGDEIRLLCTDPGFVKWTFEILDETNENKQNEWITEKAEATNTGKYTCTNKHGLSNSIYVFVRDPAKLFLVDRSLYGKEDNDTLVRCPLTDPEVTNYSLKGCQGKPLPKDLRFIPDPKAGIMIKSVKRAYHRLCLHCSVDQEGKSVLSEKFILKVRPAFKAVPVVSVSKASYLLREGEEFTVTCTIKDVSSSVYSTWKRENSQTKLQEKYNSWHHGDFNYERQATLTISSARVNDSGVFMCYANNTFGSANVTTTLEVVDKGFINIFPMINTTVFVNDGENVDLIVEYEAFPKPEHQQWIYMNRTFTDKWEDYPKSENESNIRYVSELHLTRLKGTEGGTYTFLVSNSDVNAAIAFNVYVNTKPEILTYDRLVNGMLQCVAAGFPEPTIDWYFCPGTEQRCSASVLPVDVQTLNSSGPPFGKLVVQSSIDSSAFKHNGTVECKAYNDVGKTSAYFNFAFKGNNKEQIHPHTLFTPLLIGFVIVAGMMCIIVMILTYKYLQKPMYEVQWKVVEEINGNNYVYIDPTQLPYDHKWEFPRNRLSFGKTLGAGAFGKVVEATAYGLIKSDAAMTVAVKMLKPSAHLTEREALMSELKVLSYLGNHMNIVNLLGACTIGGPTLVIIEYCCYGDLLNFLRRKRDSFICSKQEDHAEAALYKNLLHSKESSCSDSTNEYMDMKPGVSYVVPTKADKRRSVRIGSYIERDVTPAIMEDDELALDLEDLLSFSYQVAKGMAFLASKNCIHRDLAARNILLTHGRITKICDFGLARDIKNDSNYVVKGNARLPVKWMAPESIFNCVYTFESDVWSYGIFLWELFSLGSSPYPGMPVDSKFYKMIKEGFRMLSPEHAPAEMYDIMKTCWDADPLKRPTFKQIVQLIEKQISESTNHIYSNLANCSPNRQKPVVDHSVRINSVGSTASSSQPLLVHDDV
For experiment [5] the test system is unchanged. The note with it: at 1 µM.
For experiment [6], the system named is Mast/stem cell growth factor receptor Kit (Homo sapiens), P10721 [V560G]. The note with it: at 0.1 µM.
Mast/stem cell growth factor receptor Kit (Homo sapiens), P10721 [V560G], sequence (P10721 whole entry V560G): as the sequence (P10721 whole entry T670I) above, with V560G, I670T counted along it
For experiment [7] the test system is unchanged. The note with it: at 1 µM.
The target of experiment [8] is Tyrosine-protein kinase Lck (Homo sapiens) (UniProt P06239). The following applies: at 0.1 µM.
Tyrosine-protein kinase Lck (Homo sapiens), sequence (P06239 2-509 limits assumed): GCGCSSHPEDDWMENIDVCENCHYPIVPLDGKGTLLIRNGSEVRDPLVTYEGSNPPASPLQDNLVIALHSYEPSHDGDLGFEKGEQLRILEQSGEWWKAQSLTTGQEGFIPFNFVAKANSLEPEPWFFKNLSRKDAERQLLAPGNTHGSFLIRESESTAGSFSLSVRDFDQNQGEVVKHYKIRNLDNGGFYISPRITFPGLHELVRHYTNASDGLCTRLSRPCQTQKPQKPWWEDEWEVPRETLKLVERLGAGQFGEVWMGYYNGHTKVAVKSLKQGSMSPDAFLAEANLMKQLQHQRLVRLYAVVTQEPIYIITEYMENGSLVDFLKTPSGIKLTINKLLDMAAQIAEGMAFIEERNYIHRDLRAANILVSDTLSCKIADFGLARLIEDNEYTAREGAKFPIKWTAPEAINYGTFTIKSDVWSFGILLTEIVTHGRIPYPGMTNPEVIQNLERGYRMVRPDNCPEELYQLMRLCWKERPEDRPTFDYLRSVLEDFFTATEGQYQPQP
Experiment [9] has the same target. The note with it: at 1 µM.
The target in experiment [10] is Leukocyte tyrosine kinase receptor (Homo sapiens) (UniProt P29376). The note with it: at 0.1 µM.
Leukocyte tyrosine kinase receptor (Homo sapiens), sequence (P29376 whole entry): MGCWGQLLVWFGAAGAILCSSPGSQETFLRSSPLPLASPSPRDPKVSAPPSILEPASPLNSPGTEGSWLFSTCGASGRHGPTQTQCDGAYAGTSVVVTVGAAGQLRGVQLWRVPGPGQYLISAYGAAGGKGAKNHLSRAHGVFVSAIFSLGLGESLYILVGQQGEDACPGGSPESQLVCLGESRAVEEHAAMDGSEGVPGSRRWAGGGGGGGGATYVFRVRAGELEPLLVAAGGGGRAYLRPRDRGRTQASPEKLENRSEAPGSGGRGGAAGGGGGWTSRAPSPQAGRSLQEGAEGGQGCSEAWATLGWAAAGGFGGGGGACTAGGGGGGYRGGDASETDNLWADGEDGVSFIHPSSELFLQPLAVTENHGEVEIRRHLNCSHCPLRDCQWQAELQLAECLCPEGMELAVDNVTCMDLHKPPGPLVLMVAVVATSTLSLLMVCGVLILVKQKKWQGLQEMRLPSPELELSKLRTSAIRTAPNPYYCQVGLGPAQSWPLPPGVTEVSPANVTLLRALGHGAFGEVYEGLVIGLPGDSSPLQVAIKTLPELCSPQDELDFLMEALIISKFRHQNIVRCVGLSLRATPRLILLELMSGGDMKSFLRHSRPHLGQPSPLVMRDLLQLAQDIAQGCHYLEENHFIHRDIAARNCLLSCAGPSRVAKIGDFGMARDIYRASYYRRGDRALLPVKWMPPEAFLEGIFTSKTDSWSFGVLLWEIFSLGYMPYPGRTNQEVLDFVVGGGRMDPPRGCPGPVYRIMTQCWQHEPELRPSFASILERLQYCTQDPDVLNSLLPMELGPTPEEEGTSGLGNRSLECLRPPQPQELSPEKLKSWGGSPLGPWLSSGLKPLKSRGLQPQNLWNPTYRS

Mast/stem cell growth factor receptor Kit (Homo sapiens), P10721 [D816V], sequence (P10721 whole entry D816V): as the sequence (P10721 whole entry T670I) above, with I670T, D816V counted along it
Mast/stem cell growth factor receptor Kit (Homo sapiens), sequence (P10721 whole entry): as the sequence (P10721 whole entry T670I) above, with I670T counted along it

The inhibition is the relative decrease from the control value, in per cent. For the compound `O=C1NC(=O)C(c2ccccc2Cl)=C1Nc1cccc(O)c1`, the inhibition in experiment [1] was 0.62%; in experiment [2] it was 2.13%; in experiment [3], 2.69%; in [4] it was -1.05%; in experiment [5] it was -0.04%; in experiment [6] it was 0.38%. The inhibition in experiment [7] was 1.68%; in experiment [8], 2.08%; in experiment [9], 5.21%; in experiment [10], 0.86%.

`COc1cc(C=NNc2ncnc3c2cnn3-c2ccccc2)ccc1O`: the inhibition in experiment [1] was 67%; in experiment [2] it was 2.68%; in experiment [3], 8.84%; in experiment [4], 4.5%; in experiment [5] it was 37.6%; in experiment [6] it was 8.24%. Moreover, the inhibition stood at 12.3% in [7], 19.4% in experiment [8], 63.9% in experiment [9] and 2.19% in experiment [10].

With `NS(=O)(=O)c1cccc(-c2ccc3c(NC(=O)C4CC4)n[nH]c3c2)c1`, the inhibition in [1] was 0.12%; in experiment [2] it was 1.16%; in experiment [3] it was 3.53%; in [4], -3.61%; in experiment [5], -1.9%; in experiment [6], 1.03%. Besides, the inhibition was 4.07% in experiment [7], -1.55% in [8], 3.43% in experiment [9] and 0.03% in experiment [10].

Take `Nc1ncnc2occ(-c3ccc(NC(=O)Nc4cccc(C(F)(F)F)c4)cc3)c12`: the inhibition in experiment [1] was 97.3%; in experiment [2], 3.24%; in experiment [3] it was 6.5%; in experiment [4] it was 72.5%; in experiment [5], 83.9%; in experiment [6], 104%. Further, the inhibition in experiment [7] was 97.8%; in [8] it was 12.1%; in experiment [9], 46.7%; in [10], 7.15%.

Turning to `CCCN1CCC(Oc2cc(Nc3nc(Nc4cccc(F)c4C(N)=O)c4cc[nH]c4n3)c(OC)cc2Cl)CC1`, the inhibition is 2.77% in experiment [1]; -2.42% in experiment [2]; -0.61% in experiment [3]; -1.82% in experiment [4]; 3.06% in experiment [5]; 5.14% in [6]. Further, the inhibition in experiment [7] is 6.37%; in experiment [8] it was -0.28%; in [9], 4.94%; in [10], 16.4%.

In the case of `O=C(Nc1n[nH]c2nc(-c3ccco3)c(Br)cc12)C1CC1`, the inhibition in experiment [1] was 4.71%; in [2], 4%; in [3], -1.99%; in [4], 2.25%; in experiment [5] it was 1.3%; in [6] it was 1.23%. For the same compound, the inhibition in [7] stood at 1.62%; in [8], 1.39%; in experiment [9], 6.71%; in [10], 1.93%.

Consider `CC1=C(C(=O)Nc2ccc3[nH]ncc3c2)C(c2ccc(Cl)c(Cl)c2)CC(=O)N1` (stereo not given), for which the inhibition was 2.48% in experiment [1]; -0.94% in [2]; 1.14% in experiment [3]; 0.21% in [4]; 1.52% in experiment [5]; 2.42% in [6]. Further, the inhibition was 4.56% in experiment [7], 4.63% in experiment [8], 30% in experiment [9] and 1.06% in experiment [10].

`CS(=O)(=O)Nc1ccc(N/C=C2\C(=O)Nc3ccccc32)cc1`: the inhibition in experiment [1] is 86.6%; in experiment [2] it was -1.84%; in [3], -0.2%; in [4], 7.79%; in experiment [5], 61.3%; in [6], 4.08%. Further, the inhibition is 20.4% in experiment [7], -0.69% in experiment [8], 5.83% in experiment [9] and 0.19% in experiment [10].

Take `[O-][S+]1CCN(Cc2ccc(-c3ccc4ncnc(Nc5ccc(OCc6ccccc6)c(F)c5)c4c3)o2)CC1`: the inhibition in experiment [1] is 3.42%; in experiment [2], 2.25%; in experiment [3] it was -1.53%; in [4] it was 0.34%; in [5], 1.07%; in experiment [6], -2.07%. Also, the inhibition is -2.71% in [7], 1.81% in experiment [8], 7.89% in [9] and 2.21% in experiment [10].

Regarding `CN1CCC(C(=O)Nc2n[nH]c3nnc(-c4ccccc4)cc23)CC1`, the inhibition in experiment [1] was 8.5%; in experiment [2], 7.35%; in experiment [3] it was 3.19%; in experiment [4], 4.77%; in experiment [5], 5.4%; in [6], -3.89%. The inhibition in experiment [7] is 1.05%; in experiment [8] it was 1.6%; in experiment [9] it was 4.09%; in experiment [10] it was 3.64%.

Regarding `COc1ccc(-c2nn3ncccc3c2-c2ccnc(Nc3ccc(Cl)c(C(F)(F)F)c3)n2)cc1`, the inhibition in experiment [1] was 8.96%; in [2], 0.87%; in experiment [3], 4.92%; in [4], -0.64%; in [5] it was 1.14%; in experiment [6], 0.89%. The inhibition in experiment [7] is -0.17%; in [8] it was -0.04%; in [9] it was 5.83%; in experiment [10] it was 2.25%.

For the compound `CN(C)c1cc2c(Nc3ccc4nc(Cc5ccccc5)[nH]c4c3)ncnc2cn1`, the inhibition in experiment [1] was 19.2%; in experiment [2], 7.07%; in [3], 7.56%; in [4], 2.88%; in experiment [5] it was 6.63%; in [6], 1.39%. Moreover, the inhibition in [7] worked out at 7.78%; in experiment [8], 7.36%; in [9], 33%; in experiment [10], 6.47%.

With `COc1cc2c(cc1Nc1nc(N3CCc4ccccc43)c3cc[nH]c3n1)N(C(=O)CN(C)C)CC2`, the inhibition is 5.18% in experiment [1]; 3.89% in experiment [2]; 5.06% in [3]; 1.21% in experiment [4]; 4.61% in experiment [5]; 0.64% in experiment [6]. In addition, the inhibition in experiment [7] was determined as 1.28%; in [8], 1.15%; in experiment [9], 6%; in [10], 75.9%.

As for `COc1cc2ncn(-c3cc(O[C@H](C)c4ccccc4Cl)c(C(N)=O)s3)c2cc1OC`, the inhibition was 27.1% in experiment [1]; 4.82% in [2]; 14.6% in [3]; 5.66% in experiment [4]; 32.1% in [5]; 4.1% in experiment [6]. In addition, the inhibition in [7] worked out at 13.9%; in experiment [8], 5.7%; in experiment [9] it was 27.7%; in experiment [10], 3.77%.

Turning to `N#Cc1c(NC(=O)c2cccc3ccccc23)sc2c1CCCC2`, the inhibition was 0.84% in experiment [1]; 1.1% in experiment [2]; 2.67% in experiment [3]; 2.84% in [4]; 1.87% in experiment [5]; -1.27% in experiment [6]. Further, the inhibition in experiment [7] stood at 3.59%; in experiment [8], 2.98%; in experiment [9], 4.35%; in [10], 2.58%.

`Cc1ccc(C(=O)NC2CCCCC2)cc1-c1ccc(C(=O)NCC2CC2)cc1`: the inhibition is 4.9% in experiment [1]; 3.74% in experiment [2]; 0.6% in experiment [3]; 0.04% in experiment [4]; 0.31% in [5]; 3.05% in [6]. In addition, the inhibition turned out to be 4.51% in experiment [7], 1.49% in experiment [8], 2.85% in experiment [9] and 0.67% in experiment [10].
